Assay results as given in PubChem BioAssay (NCI).
Where “and” joins values, the source holds several entries; their conditions need not be identical. Equal entries are not always repeated. About 79,000 compounds went through this panel and 15% of them were active in at least one assay; those are over-represented in the sample as a whole. Calls of active or inactive are those of the source. No stated cut-off is given here; in the data, active means growth inhibition above about 70%; inactive means the rest.

How the values were obtained:
[1] = NCI Yeast Anticancer Drug Screen. Data for the rad50 strain (AID 155);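 further: 0% = growth of vehicle-only cultures of the same strain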; settings: S. cerevisiae rad50 strain growth inhibition; at 50.0 µM; hits give high values
In short: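 Vehicle-treated cultures provide the reference for the growth inhibition reported for compound-exposed, repair-deficient yeast.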

[2] = NCI Yeast Anticancer Drug Screen. Data for the mec2-1 strain (AID 157); settings: S. cerevisiae mec2-1 strain, at 50.0 µM, hits give high values
In short: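 Yeast mec2-1 mutant treated with compound. Readout: growth inhibition vs vehicle controls.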

[3] = NCI Yeast Anticancer Drug Screen. Data for the sgs1 mgt1 strain (AID 161);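 further: 0% = growth of cultures given vehicle only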; settings: S. cerevisiae sgs1 mgt1 strain, at 50.0 µM, hits give high values
In short: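 Genetically altered yeast, compound exposure, growth inhibition relative to vehicle.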

[4] = NCI Yeast Anticancer Drug Screen. Data for the cln2 rad14 strain (AID 165);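 further: 0% = growth equal to vehicle treated cultures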; settings: S. cerevisiae cln2 rad14 strain, at 50.0 µM, hits give high values
In short: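 cln2 rad14 yeast strain; compound exposure; growth inhibition read vs vehicle controls.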

[5] = NCI Yeast Anticancer Drug Screen. Data for the bub3 strain (AID 167); settings: S. cerevisiae bub3 mutant strain, at 50.0 µM, hits give high values
In short: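 Mutant yeast screening strain plus compound; vehicle-treated cultures serve as the 0% inhibition reference.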

[6] = NCI Yeast Anticancer Drug Screen. Data for the mlh1 rad18 strain (AID 175); settings: S. cerevisiae mlh1 rad18 strain growth inhibition; at 50.0 µM; hits give high values
In short: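 Yeast w/ defined DNA-repair lesions; compound exposure; growth vs vehicle controls → % inhibition.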

Measured: growth inhibition

c1cnc[c]([Hg][c]2cccnc2)c1
active: [4] 73.5% | [5] 88.8%
inactive: [1] 40.1% | [2] 56.5% | [3] 37.2% | [6] 53.4%

CCC[CH2][Sn]([CH2]CCC)([CH2]CCC)[CH2]S(=O)(=O)O
active: [1] 99.3% | [2] 98.8% | [3] 98.9% | [4] 98.2% | [5] 99.4% | [6] 99%

COc1ccc(NC2=NCCO2)c2ccccc12
inactive: [1] -11.9% | [2] -42.3% | [3] -31.1% | [4] -0.3% | [5] -13.4% | [6] -20.9%

O=C(O)CN(CCN(CC(=O)O)CC(=O)O)CC(=O)O.[Co+2]
inactive: [1] 0.25% | [2] -3.85% | [3] 13.2% | [4] 19.1% | [5] 16.4% | [6] 7.45%

CCCCN1COC2CCCCC21 (stereo unspecified)
inactive: [1] 20.6% | [2] -13.2% | [3] -43.2% | [4] -12.6% | [5] -44.4% | [6] -32.9%

O=C([O-])C(F)(F)C(F)(F)F.[C-]#[O+].[C-]#[O+].[C-]#[O+].[C-]#[O+].[C-]#[O+].[Mn]
inactive: [1] -8% | [2] -29% | [3] 3.65% | [4] 0% | [5] 0.25% | [6] -7.25%

O=C(Nc1ccc(S(=O)(=O)Nc2ccc(N=Nc3ccc(N=Nc4ccccc4)cc3)cc2)cc1)C(N1CC1)(N1CC1)N1CC1
inactive: [1] 30.4% | [2] -9.5% | [3] 3.95% | [4] 9.05% | [5] -3.8% | [6] -7.35%

CCOP(=O)(OCC)/C(C#N)=C/c1ncc[nH]1
inactive: [1] -36.6% | [2] -23.9% | [3] -48% | [4] 19.7% | [5] 26.2% | [6] -55.4%

CN1C(=O)N(C)C(O)C(Cl)(Br)C1=O (stereo unspecified)
inactive: [1] -0.5% | [2] 2.5% | [3] 7.3% | [4] 26.2% | [5] 5.9% | [6] 12.7%

CCOC(=O)Cc1ccccc1
inactive: [1] 24.1% | [2] -5.85% | [3] -1.95% | [4] -2.05% | [5] 9.25% | [6] 23.8%

CC(=O)OC1(C#N)CC2OC1C1NC21 (stereo unspecified)
inactive: [1] 5.7% | [2] -8.8% | [3] 18.4% | [4] 8.8% | [5] -14.7% | [6] -13%

NC(=S)Nc1ccccc1
inactive: [1] 9.75% | [2] -18% | [3] -24.4% | [4] -11.1% | [5] 8.65% | [6] 5.6%

O=C1NC(=O)C(=C2C(=O)COC2=O)C(=O)N1
inactive: [1] -4.4% | [2] -16.6% | [3] -13.8% | [4] -1.7% | [5] -2.8% | [6] -19.5%

CC(C)CCCC(C)C1CCC2C3CC=C4CC(OC(=O)CN5CC5)CCC4(C)C3CCC12C (stereo unspecified)
inactive: [1] -0.3% | [2] -2.65% | [3] -4.85% | [4] -6.85% | [5] 18.8% | [6] 3.2%

CSP(=S)(SC(C)C)SC(C)C
inactive: [1] 13.7% | [2] 5.75% | [3] 13.2% | [4] 3.8% | [5] 0.5% | [6] 29.3%

CN(Cc1ccccc1)C1=NCCN1
inactive: [1] -1.85% | [2] 7.1% | [3] -2.95% | [4] -47.8% | [5] 15.1% | [6] 9.95%

C[Si](C)(OC(=O)N(CCCl)CCCl)O[Si](C)(C)OC(=O)N(CCCl)CCCl
inactive: [1] 14.8% | [2] 1.05% | [3] -33.6% | [4] -11.4% | [5] -31% | [6] -45.6%

NC(=O)C(CBr)NCc1ccccc1 (stereo unspecified)
inactive: [1] -0.1% | [2] -13.6% | [3] -6.15% | [4] -27.8% | [5] 6.7% | [6] -10.6%

Cc1cc(C(C)(C)c2cc(C)c(O)c(C)c2)cc(C)c1O
inactive: [1] 12.6% | [2] -41.1% | [3] -6.9% | [4] 27.4% | [5] -17.6% | [6] -12.3%

CCN1CCC(O)(c2ccccc2)C(C(=O)c2ccccc2)C1 (stereo unspecified)
inactive: [1] 5.15% | [2] -17.1% | [3] 5.3% | [4] 20.7% | [5] -10.9% | [6] 16.4%

CC(=O)c1ccccc1N=Nc1ccc(N(CCCl)CCCl)cc1
inactive: [1] -9.5% | [2] -5.5% | [3] 0.15% | [4] 18% | [5] 15.2% | [6] -0.05%

CC1(C)CN1C1=C(Br)C(=O)C(N2CC2(C)C)=C(Br)C1=O
inactive: [1] 18.8% | [2] 0.9% | [3] 7.75% | [4] 9.9% | [5] -0.65% | [6] 30.1%

Cc1c(OCC(=O)N/N=C/c2ccc(N(CCCl)CCCl)cc2)ccc2c(=O)c3ccccc3oc12
inactive: [1] -1.95% | [2] -10.3% | [3] -3.15% | [4] -15.5% | [5] 13.8% | [6] -8.35%

CC12CC[C]([Hg][I])(CC1)C2(C)C
active: [1] 96.5% | [2] 98.6% | [3] 99.8% | [5] 74.9% | [6] 84.8%
inactive: [4] 4.3%

CC(C)=C(OP1(=S)OCCN1C)C(C)(C)C(=O)N(C)C (stereo unspecified)
inactive: [1] -2.6% | [2] -3.65% | [3] -1.9% | [4] 12.8% | [5] 11.9% | [6] 4.45%

C=CCOC(N)=O
inactive: [1] 6.85% | [2] 8.3% | [3] -0.3% | [4] 20.9% | [5] 22.5% | [6] 1.65%

C[C@]12CCNC(=O)C=C1CC[C@@H]1C2CC[C@@]2(C)C1CC[C@@H]2OC(=O)COc1ccc(N(CCCl)CCCl)cc1 (stereo partly specified)
inactive: [1] 24.4% | [2] 25.1% | [3] 21.6% | [4] 60% | [5] 35.8% | [6] -26.1%

NS(=O)(=O)c1ccc([As](=O)(O)O)cc1
inactive: [1] -1.1% | [2] -3.85% | [3] 5% | [4] -45.5% | [5] 12.2% | [6] -15.7%

CC(=O)O[C@H]1CCC2[C@@H]3CCC4c5nonc5CC[C@]4(C)C3CC[C@@]21C (stereo partly specified)
inactive: [1] 28.4% | [2] 5.55% | [3] 22.9% | [4] 35.1% | [5] 27.6% | [6] 17.9%

BrCCCCCCBr
inactive: [1] -5.65% | [2] 5.8% | [3] 3.25% | [4] -29.3% | [5] 5.6% | [6] 5.4%

O=C([O-])CC(=O)[O-].O=C([O-])CC(=O)[O-].[K+].[Pd+2]
inactive: [1] 14.2% | [2] 19.1% | [3] 28.2% | [4] 26.6% | [5] 11.5% | [6] 16.2%

COc1ccc(CC2OC3(CCCCC3)CC3CCCCN32)cc1 (stereo unspecified)
inactive: [1] 23.2% | [2] 13.9% | [3] 11.5% | [4] 7.65% | [5] -5.6% | [6] 6%

COc1cc(C2c3cc4c(cc3OC(NCCO)C2C)OCO4)cc(OC)c1O (stereo unspecified)
inactive: [1] 6.1% | [2] -11.5% | [3] -14.3% | [4] 9.25% | [5] -18.1% | [6] -0.65%

CC(=O)c1ccc(N2CCNCC2)cc1
inactive: [1] -27.6% | [2] -49.8% | [3] -3.95% | [4] 16.6% | [5] -14.2% | [6] -22.1%

CCOP(=O)(OCC)C1CC(C(C)C)CC=C1C (stereo unspecified)
inactive: [1] 5.4% | [2] -8.95% | [3] -2.15% | [4] 1.25% | [5] 3.75% | [6] 15.1%

CC1=CC(C(=O)O)P(C)(=O)C1 (stereo unspecified)
inactive: [1] -0.9% | [2] -18.2% | [3] -12.3% | [4] -11.6% | [5] 0.4% | [6] -10.3%

COc1ccc(CC(N)c2ccccc2)cc1OC (stereo unspecified)
inactive: [1] -15.3% | [2] 23.9% | [3] -8.85% | [4] -21.1% | [5] -1.55% | [6] -29.1%

Cc1nc(N)sc1S(=O)(=O)F
inactive: [1] -41.9% | [2] -29.7% | [3] -21.6% | [4] -14.1% | [5] -29.4% | [6] -5.15%

O=C(NCCN1CCOCC1)C1(O)N=C(c2ccccc2)c2ccsc2-n2cccc21 (stereo unspecified)
inactive: [1] 51.3% | [2] 30.3% | [3] 64.2% | [4] -6.05% | [5] 27.6% | [6] 36.5%

CC[As](CC)SCC1OC(OC(C)=O)C(OC(C)=O)C(OC(C)=O)C1OC(C)=O (stereo unspecified)
active: [1] 99.1% | [2] 98.5% | [4] 99.5% | [6] 98.9%
inactive: [3] 68.2% | [5] 65.8%

C=CC12CN(C)C3C4COC(CC41)C1(C(=O)Nc4ccccc41)C32 (stereo unspecified)
inactive: [1] 1.25% and -22.5% | [2] -3.3% and -18.6% | [3] -7.35% | [4] -13.5% | [5] -11.6% | [6] 29.2% and -19.2%
